High-throughput results deposited in PubChem by National Center for Advancing Translational Sciences (NCATS).
TDP-43 rescue: inhibitors of TDP-43 toxicity in yeast | actives 0.45% (n = 45,000) | Potency, µM (highest dose often 46.1 µM), actives largely listed as activators | yeast TDP-43 toxicity rescue, BacTiter-Glo growth, 24 h; active = well fitted activation curve with a large enough effect; also: 0% is about no effect; nearly all actives have a fitted effect of over 55% in size
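TDP-43-expressing yeast, pregrown in raffinose, seeded at OD600 0.02 in galactose medium with compound for 24 hr at 30 deg C. Growth read by BacTiter-Glo luminescence, so rescue of toxicity appears as activation.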
Starred values were filed as active, the others as inactive; i = inactive. Shown is part of a subset that was picked to be rich in hits. Potency is read from the fitted curve at half-maximal effect.

SMILES | TDP-43 rescue
O=C1NC(=S)S/C1=C\c1cc2ccccc2nc1N1CCCCC1 | 6.3µM*
O=C(COC(=O)CSc1ccc2ccccc2c1Br)NC1CC1 | 22µM*
CCOC(=O)C1CCN(C(=O)/C=C/c2cccs2)CC1 | i
O=C(CCCSc1ccc(Cl)cc1)Nc1ccccc1O | 11µM*
COC(=O)c1ccc(-n2nnc(-c3nc(-c4ccccc4Cl)no3)c2C)cc1 | i
Cc1cccc(NC(=O)CSc2nnc(NC(=O)C3CC3)s2)c1C | i
Cc1ccc(CC2(C)C(=O)Nc3c(Cl)cccc32)cc1 (stereo not given) | 8.9µM*
Cc1nc([N+](=O)[O-])c(C(=O)OCc2ccccc2)n1C | i
CC(O)(c1ccccc1)c1nc(-c2cccc(C(=O)O)c2)cs1 (stereo not given) | i
CCCN(CC(=O)Nc1ccc(F)c(F)c1F)C(=O)c1ccc2c(c1)NC(=O)CS2 | i
CCCN(C(=O)c1cc2c(s1)-c1ccccc1SC2)c1ccccc1F | i
Cc1nc(N2CCN(C)CC2)c2c(C)c(C(=O)Nc3ccc(F)cc3)sc2n1 | i
COc1cccc(-n2c(=O)c3sccc3n(Cc3cc(=O)n4cc(Cl)ccc4n3)c2=O)c1 | i
Fc1cccc(-n2ncc3c2ncn2nc(COc4ccc(Cl)cc4)nc32)c1 | i
CCCCOc1ccccc1C(=O)N(Cc1sccc1C)C1CCS(=O)(=O)C1 (stereo not given) | i
COc1ccccc1-c1ccc2c(c1)C(C)(Cc1ccc(Cl)c(Cl)c1)C(=O)N2 (stereo not given) | i
Cc1nc2ccc(S(=O)(=O)N(C)CC(=O)Nc3cccc(C(F)(F)F)c3)cc2s1 | i
O=C(NCCC1=CCCCC1)c1ccc2c(c1)N(Cc1ccccc1)C(=O)c1ccccc1S2(=O)=O | i
COc1ccc2c(c1)[nH]c1c(Cl)ncnc12 | 14µM*
Cc1ccccc1OCC(=O)OCn1nnc2ccccc2c1=O | i
O=C(Cn1cc(C(F)(F)F)ccc1=O)N1CCCc2ccccc21 | i
CC(O)(c1cccc(F)c1)c1nc(-c2cccc(F)c2)cs1 (stereo not given) | i
CN(CC1COc2ccccc2O1)C(=S)Nc1ccccc1F (stereo not given) | 11µM*
COCCNC(=S)N/N=C(\C)c1ccc(OC)cc1 | i
CC1(C)O[C@H]2[C@@H](O1)[C@@H](C(=O)Nc1ccc(F)c(F)c1)O[C@@H]1OC(C)(C)O[C@@H]12 | i
SMILES | TDP-43 rescue
CCCN(C(=O)c1ccc2c(=O)n3c(nc2c1)CCCCC3)c1cccc(Cl)c1 | i
Cc1ccc(OCC(=O)O/N=C(\N)c2cccc([N+](=O)[O-])c2)cc1C | i
Cc1c(CCNC(=O)c2c(F)cccc2F)sc2nc(-c3ccc(F)cc3)nn12 | i
CN1CCN(S(=O)(=O)c2ccc(NCc3ccc4c(c3)OCO4)nc2)CC1 | i
Cc1ccc(Nc2c3c(nc4nncn24)CCC3)cc1 | 13µM*
O=C(O)c1cc(-c2ccc(/C=N/NC(=S)Nc3ccccc3)o2)ccc1Cl | i
CC(NS(=O)(=O)c1ccc2c(c1)OCCO2)c1ccccc1 (stereo not given) | i
N/C(Cc1ccc([N+](=O)[O-])cc1)=N\OC(=O)c1ccc2ccccc2c1 | 8.9µM*
CCC(C)/C(C)=N/NC(=O)c1ccccc1OCCOc1ccccc1 (stereo not given) | i
CCOC(=O)c1ccc(NC(=O)C(CC)Sc2nc3ncccc3o2)cc1 (stereo not given) | i
CCc1sc(C(=O)Nc2ccc3nc(C)sc3c2)cc1C | 11µM*
C/C(=N/NS(=O)(=O)c1ccc(C)cc1)[C@H]1C[C@@H]1c1ccccc1 | i
O=C(NN1C(=O)c2ccc(-c3ccc4c(c3)C(=O)N(NC(=O)c3cccnc3)C4=O)cc2C1=O)c1cccnc1 | i
O=C(NCCc1nc2ccccc2n1Cc1ccc(Cl)cc1Cl)c1ccco1 | i
COc1ccc(-c2onc(C)c2-c2ccc(C(=O)OC(C)C)o2)c(O)c1 | 16µM*
COc1ccc(C)cc1NC(=O)c1sc2nc(C)nc(N3CCOCC3)c2c1C | i
Cc1ccc(-c2nn3c(-c4ccccc4C)nnc3c3ccccc23)cc1 | i
O=C(NCC1CC1)c1cccc2c(-c3ccc(F)c(F)c3)coc12 | 22µM*
O=[N+]([O-])c1ccc(Oc2ccc(/C=N/O)cc2)nc1 | i
CCOC(=O)c1ccccc1NC(=O)NC(C)c1c(-n2cccc2)sc(C)c1C (stereo not given) | i
CCOC(=O)c1c(-c2ccc(Br)cc2)csc1NC(=O)c1ccc(C(C)(C)C)cc1 | i
Cc1nn2c(-c3cccc(NC(=O)c4ccccc4)c3)nnc2c2ccccc12 | i
COc1ccc(C(=O)NC(=S)NNC(=O)c2c(-c3ccccc3)noc2C)cc1OC | 13µM*
COCCNC(=O)C1CCCN(C(=O)C2(c3ccc(Cl)cc3)CCCC2)CC1 (stereo not given) | i
COc1cc(NC(=O)c2ccc(-c3c(C)noc3C)c3ccoc23)cc(OC)c1OC | i
SMILES | TDP-43 rescue
COc1cccc(CNC(=O)Cn2nc([N+](=O)[O-])c(Br)c2C)c1 | i
Cc1ccc(NC(=S)N2CCN(C(=O)c3ccccc3)CC2)c(C)c1 | i
COc1ccccc1N1CCN(C(=O)c2ccc3[nH]c4c(c3c2)CCCC4)CC1 | 18µM*
COc1ccc(C2CC(c3cccs3)=NN2C(=O)c2ccc(Br)o2)cc1 (stereo not given) | i
Cc1cccc(Cn2c(=O)n(CCC(=O)NCc3ccc4c(c3)OCO4)c(=O)c3sccc32)c1 | i
COc1cc(CN(C(=O)COc2ccc(C)c(C)c2)c2ccccn2)cc(OC)c1OC | i
Cc1nn2c(-c3cccc(NC(=O)c4ccc(Cl)cc4)c3)nnc2c2ccccc12 | i
O=C(Nc1nnc([C@H]2C[C@H](O)[C@@H](CO)O2)s1)Nc1ccc(F)cc1F | i
COc1cc(-c2cc3nc(NCc4cccc(Cl)c4)ccn3n2)cc(OC)c1OC | 14µM*
CC(C)CNC(=O)COc1ccccc1[N+](=O)[O-] | i
COc1ccc(Cc2nc3c4cnn(-c5ccccc5F)c4ncn3n2)cc1 | i
Cc1ccccc1Nc1nnc(SCC(=O)NCc2cccs2)s1 | i
CCOC(=O)c1c(NC(=O)COc2ccc(C)cc2C(C)(C)C)sc2c1CCC(C)C2 (stereo not given) | i
CCOc1ccccc1NC(=O)N1CCC2(CC1)Oc1ccccc1C(=O)N2Cc1ccccc1F | i
COc1cc(/C=C(\C#N)C(=O)Nc2cccc3ncccc23)cc(OC)c1OC | i
CCCN(CC1CC1)C(=S)Nc1ccccc1F | i
CCOc1ccc(NC(=S)NCc2nc3ccccc3[nH]2)cc1 | i
Cc1ccc(NC(=O)CN2C(=O)C(c3ccc(F)cc3)=NC2(C)C)c(C)c1 | i
O=c1[nH]cnc2scc(-c3ccc(Br)cc3)c12 | i
CCCc1nc2ccccc2n1CC(O)COc1ccc(C(=O)OC)cc1 (stereo not given) | i
O=[N+]([O-])c1cccc(/C=N/n2cnnc2)c1 | i
CC(C)Oc1ccc(Br)cc1C(=O)N/N=C/c1c[nH]c2ccccc12 | i
CCC(=O)NC(=S)Nc1ccc(OC)cc1OC | i
CCCSc1ncc(Cl)c(C(=O)Nc2c(C(=O)Nc3ccc(OC)cc3)oc3ccccc23)n1 | i
O=C(Nc1cccc(OC(F)(F)F)c1)C1Cc2c(-c3ccco3)ccnc2O1 (stereo not given) | i
CCCNS(=O)(=O)c1ccc(CCC(=O)Nc2ccc3c(c2)OCCO3)cc1 | i
O=C(CCl)N=c1sccn1Cc1ccc(Cl)cc1Cl | 20µM*
COc1ccc(-c2nnc3c4ccccc4c(-c4ccccc4)nn23)cc1 | i
Cc1ccc(NC(=O)[C@@H]2CCCN2S(=O)(=O)c2ccccc2F)cc1 | i
CN(C)c1ccc(C(=O)c2ccccc2C(=O)O)cc1[N+](=O)[O-] | i
